According to PubChem BioAssay (EPA / NIEHS):
Results filed as inconclusive are left out. Activity calls are given as the source filed them. The calls were made as follows: active = hit-call score of the fitted dose curve at least 0.9, where 1 is the maximum; inconclusive = response in the unintended direction; inactive = score below 0.9.

Molecular target: human Thyroid Receptor alpha (THRa1), THRA (gene 7067) (UniProt P10827)
Experiment: ATG_THRa1_TRANS: Attagene TRANS-FACTORIAL HepG2 Assay for human Thyroid Receptor alpha (THRa1) (AID 2283014)
Procedure: ATG_TRANS is a cell-based, multiplexed-readout assay that uses HepG2, a human liver cell line, with measurements taken at 24 hours after chemical dosing in a 24-well plate.ATG_THRa1_TRANS is one of 30 assay component(s) measured or calculated from the ATG_TRANS assay. It is designed to make measurements of mRNA induction, a form of inducible reporter, as detected with fluorescence intensity signals by Reverse transcription polymerase chain reaction (RT-PCR) and Capillary electrophoresis technology.Data from the assay component ATG_THRa1_TRANS was analyzed into 1 assay endpoint. This assay endpoint, ATG_THRa1_TRANS, was analyzed in the positive analysis fitting direction relative to DMSO as the negative control and baseline of activity. Using a type of inducible reporter, measures of mRNA for gain-of-signal activity can be used to understand the reporter gene at the transcription factor-level as they relate to the gene THRA. Furthermore, this assay endpoint can be referred to as a primary readout, because this assay has produced multiple assay endpoints where this one serves a reporter gene function. To generalize the intended target to other relatable targets, this assay endpoint is annotated to the nuclear receptor intended target family, where the subfamily is non-steroidal.
Human liver HepG2 cells are transiently transfected with multiple reporter transcription units (MRTUs) in 6-well plates using FuGene 6 reagent (Roche; 3 ml FuGene/1 mg DNA). The MRTU constructs are regulated by a cis-regulating element (promoter). […] A major difference between the CIS and TRANS system is that in CIS activities of endogenous TFs are measured, whereas the TRANS assay evaluates changes in activities of exogenous, chimeric NR-Gal4 proteins. […] At the end of 24 hour incubation, total RNA was isolated using TriZol reagent (Invitrogen). The isolated RNA is then reverse-transcribed using oligo(dT) primer and Mo-MLV reverse transcriptase (Invitrogen) with DNAse I (Ambion) treatment for 30 min. The one-tenth of the produced cDNA was amplified by PCR using Taq DNA polymerase (Invitrogen) and two reporter sequence-specific primers. The PCR products were fluorescently labeled by primer extension with 6-arboxyfluorescein (6-FAM) 5'-labeled reporter sequence-specific primer (2 min at 95 C, 20 s at 68 C and 10 min at 72 C) and these products were digested with 5U of HpaI (New England Biolabs) for 2h at 37 C. The fragments were purified using Qiaquick PCR columns (Qiagen), analyzed on an ABI 3130xL genetic analyzer (Applied Biosystems) with peak positions identified by using a set of X-rhodamine (ROX)-labeled MapMarker1000 molecular weight standards (BioVentures). The raw capillary electrophoresis data was processed using Attagraph software (Attagene).

Sequence of human Thyroid Receptor alpha (THRa1), THRA (gene 7067) (P10827 whole entry, looked up): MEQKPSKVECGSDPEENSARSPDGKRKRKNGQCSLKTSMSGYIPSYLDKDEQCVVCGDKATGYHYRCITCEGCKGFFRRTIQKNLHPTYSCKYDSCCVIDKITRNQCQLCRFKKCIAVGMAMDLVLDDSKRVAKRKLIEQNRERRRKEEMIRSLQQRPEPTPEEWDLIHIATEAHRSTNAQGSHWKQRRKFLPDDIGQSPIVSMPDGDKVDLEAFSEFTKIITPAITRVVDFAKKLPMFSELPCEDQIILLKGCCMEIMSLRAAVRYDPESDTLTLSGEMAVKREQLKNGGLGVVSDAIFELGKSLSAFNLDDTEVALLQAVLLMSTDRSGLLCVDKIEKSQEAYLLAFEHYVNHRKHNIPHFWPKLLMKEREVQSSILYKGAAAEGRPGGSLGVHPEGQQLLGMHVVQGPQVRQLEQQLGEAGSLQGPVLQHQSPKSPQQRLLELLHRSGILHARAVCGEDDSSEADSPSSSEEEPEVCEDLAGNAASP

outcome, inactive:
NNC(=O)c1cccc(C(=O)NN)c1, CCCCC(CC)COC(=O)c1ccccc1 (stereo not given), Cc1ccc2oc(=O)ccc2c1, CC(=O)Nc1ccc2c(c1)Cc1cc(NC(C)=O)ccc1-2, N=c1ccn2c(n1)O[C@H]1[C@H](O)[C@@H](CO)O[C@H]12, C=CC(C)(CCC=C(C)C)OC(=O)C(C)C (stereo not given), O=S(=O)(O)c1cc(S(=O)(=O)O)c2ccc3c(S(=O)(=O)O)cc(S(=O)(=O)O)c4ccc1c2c43, O=C1c2ccccc2C(=O)C1c1nc2ccccc2c(Br)c1O, CC1(C)O[C@@H]2C[C@H]3[C@@H]4C[C@H](F)C5=CC(=O)C=C[C@]5(C)[C@@]4(F)[C@@H](O)C[C@]3(C)[C@]2(C(=O)CO)O1, Nc1ncn([C@@H]2O[C@H](CO)[C@@H](O)[C@H]2O)c(=O)n1, Nc1nc2ccccc2[nH]1, c1cc(C(c2ccc(OCC3CO3)cc2)C(c2ccc(OCC3CO3)cc2)c2ccc(OCC3CO3)cc2)ccc1OCC1CO1 (stereo not given), C=CC(=O)NC(C)(C)CS(=O)(=O)O, O=C(c1ccc(O)cc1)c1ccc(O)cc1O, O=C1C=CC(=O)O1, CCCCNc1ccc(NCCCC)c2c1C(=O)c1ccccc1C2=O, O=C1CCCCCN1SSN1CCCCCC1=O, Nc1ccc(-c2ccc(F)cc2)cc1, CCc1ccc2c(c1)C(=O)c1ccccc1C2=O, CCCCCCCCCCc1ccccc1, COCC(C)N (stereo not given), O=c1[nH]c(=O)c2[nH]c(=O)[nH]c2[nH]1, OC1CCCC1, O=C1c2cccc(O)c2C(=O)c2c(O)cc(CO)cc21, CC(C)(c1cc(Br)c(OCCO)c(Br)c1)c1cc(Br)c(OCCO)c(Br)c1, CC=CC(=O)N(CC)c1ccccc1C, O=S1(=O)OC(c2ccc(O)cc2)(c2ccc(O)cc2)c2ccccc21, c1ccc2c(c1)ccc1cc3c(ccc4ccccc43)cc12, CC(C)(C)C(=O)C=Cc1ccc(Cl)cc1, COc1c2ccoc2cc2oc(=O)ccc12, CC(C)=CCCC(C)C=O (stereo not given), O=c1cc(-c2ccccc2)oc2ccccc12, C=C(C)c1cccc(C(C)(C)N=C=O)c1, CN(C)CCCN(C)C, O=C1CC2CC1C1CCCC21 (stereo not given), C=C[Si](OC(C)=O)(OC(C)=O)OC(C)=O, O=C(O)CCCC[C@@H]1SC[C@@H]2NC(=O)N[C@@H]21, CC(C)(C)C(=O)CCc1ccc(Cl)cc1, CCC(Cc1ccccc1)(C(=O)c1ccc(N2CCOCC2)cc1)N(C)C (stereo not given), O=C(Nc1cccc(C(F)(F)F)c1)c1cc(Br)cc(Br)c1O
